This is an account of results in ChEMBL document CHEMBL3433997, “St. Jude Leishmania screening dataset” (2016).

Holding throughout (assay type): functional
In assay [1] the target is Solute carrier family 2, facilitated glucose transporter member 1 (Homo sapiens) (UniProt P11166). The assay can be described thus: ST_JUDE_LEISH: Cytotoxicity at 2uM final concentration against transgenic Leishmania Mexicana promastigotes LmGLUT1 that are glucose transport deficient and complemented with the human glucose transporter GLUT1. Activity is measured by DNA content using SYBR green in vitro.

In assay [2] the target is Hexose transporter 1 (Plasmodium falciparum) (UniProt O97467). Nature of the assay: ST_JUDE_LEISH: Cytotoxicity at 2uM final concentration against transgenic Leishmania Mexicana promastigotes LmPfHT that are glucose transport deficient and complemented with the Plasmodium falciparum hexose transporter. Activity is measured by DNA content using SYBR green in vitro.
In assay [3] the target is Glucose transporter (Leishmania mexicana) (UniProt O61059). Nature of the assay: ST_JUDE_LEISH: Cytotoxicity at 2uM final concentration against transgenic Leishmania Mexicana promastigotes LmGT2 that are glucose transport deficient and complemented with the L. Mexicana glucose transporter 2. Activity is measured by DNA content using SYBR green in vitro.

Sequence of Solute carrier family 2, facilitated glucose transporter member 1 (Homo sapiens) (P11166 whole entry): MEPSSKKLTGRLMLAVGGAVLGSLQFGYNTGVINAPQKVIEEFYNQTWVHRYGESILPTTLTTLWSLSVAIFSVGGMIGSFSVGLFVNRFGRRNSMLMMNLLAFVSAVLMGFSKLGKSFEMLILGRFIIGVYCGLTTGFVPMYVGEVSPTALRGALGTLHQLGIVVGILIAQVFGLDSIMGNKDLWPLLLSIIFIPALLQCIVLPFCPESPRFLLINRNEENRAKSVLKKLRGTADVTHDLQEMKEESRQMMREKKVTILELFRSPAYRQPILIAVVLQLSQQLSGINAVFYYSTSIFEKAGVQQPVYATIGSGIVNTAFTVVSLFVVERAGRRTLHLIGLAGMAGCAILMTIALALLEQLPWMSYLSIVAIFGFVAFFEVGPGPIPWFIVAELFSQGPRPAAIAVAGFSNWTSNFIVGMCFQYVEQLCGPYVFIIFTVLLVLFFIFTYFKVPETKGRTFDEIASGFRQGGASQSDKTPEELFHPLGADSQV

What is called inhibition is the relative decrease from the control value, in per cent. In the case of `COc1cccc(NC(=O)N2CCOC(CCN3CCC4(CCc5ccccc54)CC3)(c3ccc(Cl)c(Cl)c3)C2)c1` (centres undefined), the inhibition in assay [1] came out at 7.21%; in assay [2] it was 8%; in assay [3], 1.65%.

For the compound `CCCOc1ccccc1C(=O)Nc1nonc1-c1ccc(OCC)c(OCC)c1`, the inhibition is 0.74% in assay [1], 0.51% in assay [2] and 0.93% in assay [3].

Turning to `CC(C)NCc1ccc(-c2ccc(NC(=O)c3cccc(Cl)c3)cc2)cc1`, the inhibition was -2.83% in assay [1], -1.18% in assay [2] and -3.53% in assay [3].

In the case of `CCCCNCc1ccc(-c2nc(CN(C(=O)Nc3cc([N+](=O)[O-])ccc3F)C3Cc4ccccc4C3)cs2)cc1`, the figures for the inhibition in assay [1], in assay [2] and in assay [3] were 6.86%, 8.03% and 4.78%, respectively.

As for `CS(=O)(=O)N1CC2(CCN(CCC(NC(=O)Nc3ccccc3)c3ccc(Cl)c(Cl)c3)CC2)c2ccccc21` (centres undefined), the inhibition was found to be 3.59% in assay [1], 3.17% in assay [2] and 3.05% in assay [3].

Turning to `c1cc(Nc2nccc(-c3cnn4ncccc34)n2)cc(-c2cnco2)c1`, the inhibition in assay [1] is 35.9%; in assay [2] it was 45.8%; in assay [3] it was 63.1%.

Take `Cn1cncc1CNCc1ccc(-c2cccc(-c3nc4ccccc4[nH]3)c2)cc1`: the inhibition in assay [1] was -1.06%; in assay [2], -1.22%; in assay [3] it was -4.84%.

For the compound `CCc1cccc2sc(N3CCN(C(=O)c4ccc([N+](=O)[O-])o4)CC3)nc12`, the inhibition in assay [1] is 71.2%; in assay [2], 69.1%; in assay [3], 36.8%.

For the compound `Cc1cccnc1Nc1nc(-c2ccccn2)cs1`, the inhibition in assay [1] was determined as 93.5%; in assay [2], 73.2%; in assay [3] it was 90.1%.

As for `Oc1ccc(CCCNc2nc(NCc3ccccc3-c3ccccc3)nc(NC3CCNCC3)n2)cc1`, the inhibition in assay [1] was -1.61%; in assay [2], -0.26%; in assay [3], -0.11%.

On to `CN1CCN(Cc2ccc(-c3ccc4c(Nc5cc(O)c(Cl)cc5F)ccnc4c3)o2)CC1`, for which the values for the inhibition in assay [1], in assay [2] and in assay [3] were 7.47%, 4.6% and 4.5%, respectively.

Consider `O=C(/C=C/c1ccc(Cl)c(Cl)c1)NCCCCCN1CCCN(C(=S)Nc2ccc(Cl)c(Cl)c2)CC1`, for which the results for the inhibition in assay [1], in assay [2] and in assay [3] were -0.53%, -1.2% and 0.13%, respectively.

Consider `NC(=O)C1CCN(Cc2ccc(-c3cccc(-c4nc5cc(F)ccc5[nH]4)c3)cc2)CC1`, for which the inhibition in assay [1] was -0.89%; in assay [2] it was -0.57%; in assay [3], -1.49%.

Consider `Cc1cc(N[C@@H](Cc2ccccc2)C(=O)NCc2cccs2)nc(NCCc2ccccc2)n1`, for which the inhibition in assay [1] is 2.96%; in assay [2], 2.94%; in assay [3], -1.2%.

As for `O=C(Nc1cccc(CN2CCCN(CCc3ccccc3)CC2)c1)c1cc2ccccc2s1`, the figures for the inhibition in assay [1], in assay [2] and in assay [3] were -1.04%, -1.82% and 1.52%, respectively.

As for `CCCN(CCC)CC(O)COc1ccccc1C(=O)Nc1ccccc1` (centres undefined), the inhibition in assay [1] is 1.49%; in assay [2], 1.09%; in assay [3] it was -5%.

Take `CCc1ccc(-n2cc(C(=O)c3cc(Br)ccc3O)cc(C#N)c2=O)cc1`: the inhibition came out at 3.35% in assay [1], 3.08% in assay [2] and 2.28% in assay [3].

In the case of `COc1cccc(NC(=O)Nc2c(-c3cccc(C(F)(F)F)c3)c(C(F)(F)F)nn2C)c1`, the inhibition in assay [1] was 0.7%; in assay [2] it was 1.76%; in assay [3] it was 0.37%.

As for `Oc1cc2c(cc1CN1CCN(Cc3ccccc3F)CC1)CCC2`, the inhibition in assay [1] was 1.19%; in assay [2], -1.37%; in assay [3], 2.62%.

Take `CC(C)(C)COc1ccc2c(N)n[nH]c2c1`: the values for the inhibition in assay [1], in assay [2] and in assay [3] were -1.62%, -1.52% and -0.66%, respectively.

Turning to `CCc1sc(CN(CCCNc2cc(=O)c3ccccc3[nH]2)Cc2sc(CC)c(Br)c2-c2ccsc2)c(-c2ccsc2)c1Br`, the inhibition in assay [1] is 3.98%; in assay [2], 4.16%; in assay [3], 5.33%.

For the compound `O=C(/C=C/c1ccc(Cl)c(Cl)c1)NCCCCCN1CCCN(C(=O)Nc2ccc(Cl)c(Cl)c2)CC1`, the inhibition is -0.96% in assay [1], -0.4% in assay [2] and -0.85% in assay [3].

For the compound `Cc1cccc2nc(-c3ccc(-c4cccc(CNC(C)C)c4)s3)[nH]c12`, the inhibition in assay [1] worked out at 2.58%; in assay [2] it was 1.37%; in assay [3] it was 3.77%.

Turning to `Cc1cc(C(=O)NCc2ccc(-c3c(C)noc3C)cc2)n(-c2ccc(Cl)cc2)n1`, the inhibition in assay [1] worked out at 8.7%; in assay [2], 7.89%; in assay [3], 2.6%.

Regarding `COc1ccc(CN2CCN(CC(=O)Nc3cc(Cl)ccc3-n3cncn3)CC2)cc1F`, the figures for the inhibition in assay [1], in assay [2] and in assay [3] were -1.01%, 1.82% and -0.67%, respectively.

Turning to `CCOc1ccc(-c2nonc2NC(=O)c2ccc(F)cc2)cc1OCC`, the inhibition in assay [1] is -2.77%; in assay [2], 2%; in assay [3], 1.5%.

`CCN(CC)CCCC(C)Nc1c2ccccc2nc2c1ccc1ccccc12` (centres undefined): the figures for the inhibition in assay [1], in assay [2] and in assay [3] were 7.99%, 3.26% and 7.76%, respectively.

In the case of `COc1ccc(NC(=O)/C=C/c2ccccc2Cl)cc1OCCN1CCC(O)(c2ccc(Cl)c(C(F)(F)F)c2)CC1`, the results for the inhibition in assay [1], in assay [2] and in assay [3] were 11.2%, 8.47% and 7.73%, respectively.

Turning to `COc1ccc(NC(=O)c2cc(-c3ccc(NC(C)=O)cc3)cnc2N)cc1`, the inhibition came out at 2.25% in assay [1], 2.66% in assay [2] and 0.5% in assay [3].

Consider `C=CCOC(=O)N1CCC(CNCc2ccc(-c3cccc(-c4nc5ccccc5[nH]4)c3)cc2)C1` (centres undefined), for which the inhibition in assay [1] was 3.24%; in assay [2] it was 1.73%; in assay [3] it was 3.33%.

`CN1CCN(c2ccnc3ccc(NC(=O)Nc4ccccc4Br)cc23)CC1`: the inhibition in assay [1] is -3.53%; in assay [2], -0.8%; in assay [3], 0.11%.

For the compound `CCCNCc1ccc(-c2ccc(CN(CCOC)C(=O)c3ccccc3)cc2)nc1`, the inhibition in assay [1] amounted to 1.21%; in assay [2] it was 0.61%; in assay [3], 1.11%.

Turning to `COc1ccc(CCNCCCCNCCc2ccc(OC)c3ccccc23)c2ccccc12`, the inhibition worked out at 64.4% in assay [1], 55.5% in assay [2] and 102% in assay [3].
